These results are taken from PubChem BioAssay (NCI).

This is part of a sample that, as a whole, favours compounds with a hit. Of some 83,000 tested, about 20% had one in any assay.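 Results are percent growth after 48 hours of single-concentration exposure. 100 means growth as in untreated cells, lower positive values show inhibition; negative values down to -100 show cell death.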 Unmarked numbers belong to inactive results. The source made the active and inactive calls. Rule for the calls: active = growth percent below 10; inactive = the rest.

The experiment deals with MDA-MB-468 breast. Description: NCI-60 one-dose screen, 48 h (100 = growth as untreated, 0 = no growth, -100 = all killed). The note with it: 10 µM unless noted.
For `O=C(N/N=C/C[C@@H]1[C@@H](/C=C/[C@@H](O)COc2cccc(Cl)c2)[C@H](O)C[C@@H]1O)c1ccncc1`, the growth is 97.9%.
`OC(COc1ccccc1Cl)CN1CCN(c2cccc(Cl)c2)CC1` (stereo not given): the growth was 103%.
As for `O=C(c1cccc(C(=O)c2ccc3c4c(cccc24)C(=O)N(c2ccccc2)C3=O)c1)c1ccc2c3c(cccc13)C(=O)N(c1ccccc1)C2=O`, the growth is 91.3%.
Consider `COc1ccc(CNc2ccc3nc(CCC4CCCCC4)[nH]c3c2)cc1`, for which the growth is 39.1%.
For the compound `CCNc1ncnc2c1cnn2C1CCCO1` (stereo not given), the growth was 102%.
In the case of `C=C(C)[C@@H]1CC[C@]2(COCCCNCCCN)CC[C@]3(C)[C@H](CC[C@@H]4[C@@]5(C)CC[C@H](O)C(C)(C)[C@@H]5CC[C@]43C)[C@@H]12`, the growth was -81.6% (active).
Under `COc1ccc(/C=C/c2c(C(=O)/C=C/c3ccccc3)c(C)nc3ccccc23)cc1` stands 12.8%.
`CN1CCN(Cc2ccc(NC(=O)c3cncc(C#Cc4cnc5ccc(OCC(C)(C)O)nn45)c3)cc2C(F)(F)F)CC1`: the growth was -40.2% (active).
Under `CCCOC(=O)C1(O)CCCC1` stands 97.1%; under `c1ccc(-c2cc3cc4ccccc4cn3c2)cc1`, 79.8%.
As for `COc1cc2c(cc1O)CCc1cc(O)cc(OC)c1-2`, the growth was 98%.
On to `C=C1C(=O)C2CCN1CC2`, for which the growth is 101%.
As to `N[C@H](CS)C(=O)O`, the growth was 93.1%.
For the compound `COc1ccc(-c2csc(NC(=O)Nc3nc(-c4ccc(OC)cc4)cs3)n2)cc1`, the growth was 47.3%.
As to `C#C[C@@]1(O)[C@@H](CO)O[C@@H](n2cc(Br)c3c(Cl)ccnc32)[C@@H]1O`, the growth was 14%.
